# From PubChem BioAssay (NCI)
# About 83,000 compounds went through this panel and 20% of them were active in at least one assay; those are over-represented in the sample as a whole.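 Results are percent growth after 48 hours of single-concentration exposure. 100 means growth as in untreated cells, lower positive values show inhibition; negative values down to -100 show cell death.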 Values without a mark were called inactive. Active and inactive are the calls of the source. The calls were made as follows: active = growth percent below 10; inactive = the rest.
# Columns and labels:
# Test in all cases: NCI-60 one-dose screen, 48 h (100 = growth as untreated, 0 = no growth, -100 = all killed)
# Details in all cases: 10 µM unless noted
# [1] = test system: NCI-H23 lung
# [2] = test system: NCI-H226 lung
# [3] = test system: NCI-H322M lung
# [4] = test system: HOP-62 NSCLC
# [5] = test system: NCI-H460 lung
# [6] = test system: HOP-92 NSCLC
# [7] = test system: A549/ATCC NSCLC
# [8] = test system: 786-0 renal
# [9] = test system: COLO 205 colon
SMILES,growth [1],growth [2],growth [3],growth [4],growth [5],growth [6],growth [7],growth [8],growth [9]
CC1C(C)N(C(=O)CCl)c2ccccc2N1C(=O)CCl (stereo unspecified),-61.1% (active),13.7%,3.9% (active),-67.3% (active),-37.3% (active),-40.7% (active),38.4%,-55.1% (active),-70.6% (active)
Nc1ccccc1-c1ccn[nH]1,110%,86.8%,93.8%,87.4%,104%,91.4%,89.6%,98.9%,86.6%
COc1cnc2c(c1)C(=O)c1c-2n(CCCn2ccnc2)c(=O)c2cc(F)ccc12,-36.7% (active),-67.9% (active),-1.28% (active),-29.8% (active),-62.9% (active),-15.9% (active),-20.8% (active),-62.6% (active),-34% (active)
C=C1CC[C@@H]2[C@](C)(COC(C)=O)[C@H](OC(C)=O)CC[C@@]2(C)[C@@H]1CC(NCc1ccccc1)C1=CCOC1=O (stereo partly specified),57.4%,11.4%,77%,89%,48.4%,41.7%,49.2%,71.4%,45.6%
CC1CN(C2CCCCC2)C(=O)NC1=O (stereo unspecified),114%,101%,80.5%,108%,114%,92%,104%,110%,101%
O=C1OC(Oc2ccccc2)(c2ccccc2)c2ccccc21 (stereo unspecified),105%,107%,128%,106%,99.1%,88%,95%,101%,112%
CC1CN(CC(O)c2ccc(Br)cc2)CCO1 (stereo unspecified),104%,109%,107%,108%,108%,82.5%,102%,102%,98.1%
COc1cc(-c2nc3sc4c(c3c(=O)[nH]2)CCCCCC4)cc(OC)c1OC,22.3%,60.9%,39%,29.6%,8.85% (active),42.7%,25.8%,40.7%,-24.2% (active)
C[C@@H]1CN(c2nc3c(cc2F)c(=O)c(C(=O)O)cn3C(C)(C)C)C[C@H](C)N1,95.2%,91%,93.7%,98.5%,107%,71.6%,99.9%,112%,110%
CCOC(=O)c1cc2oc(/C=C/c3cc(=O)c4cc(Cl)ccc4o3)cc2[nH]1,98.6%,76.9%,108%,99.6%,88.9%,-17.9% (active),99%,97.7%,93.9%
Fc1ccccc1C1c2ccccc2-c2nccn21 (stereo unspecified),87%,88.1%,96.2%,98.4%,110%,61.8%,94.9%,89.7%,111%
Cc1ccc(C(=O)Cc2ccccc2)c(O)c1,101%,102%,77.6%,104%,111%,87.3%,102%,112%,109%
Cc1sc2nc3c4ccccc4c(NCCCN(C)C)nn3c(=O)c2c1C,60.9%,42.8%,83.1%,61.7%,23.6%,29%,15%,55.7%,-57.4% (active)
c1ccc(CN=C(NCc2ccccc2)NCc2ccccc2)cc1,42.4%,51.1%,75.6%,78.6%,73.4%,48.5%,47.3%,73.1%,41.3%
